From PubChem BioAssay (NCATS) come the findings set out here.

Records with an inconclusive call do not appear. Active and inactive are the calls of the source. Unless noted, calls follow the shape of the dose curve; as a rule, active = well fitted curve in the direction sought with a large enough effect; inconclusive = small, poorly fitted or top-dose-only effect, or another doubt; inactive = no such curve, though single readings can be large; an effect the other way counts as inactive or inconclusive.

The target of assay [1] is ATP-dependent DNA helicase Q1 (Homo sapiens) (UniProt P46063). The assay is described as follows: qHTS Validation Assay for Inhibitors of RecQ-Like Dna Helicase 1 (RECQ1) (AID 2353). Also: potency is read from the fitted curve at half-maximal effect. The method in brief:
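RECQ1T1 50 nM; forked duplex (20 bp + 30-nt ss tails) 200 nM, ATP 2 mM final; pH 8.0, 2 mM MgCl2, 2.5 ug/ml poly(dI-dC); 15 min compound preincubation; discontinuous kinetic read over 2 h at RT.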
For orientation: In qHTS, concentration-response curves come from the screen itself.

Assay [2] concerns the target RecQ-like DNA helicase BLM (Homo sapiens) (UniProt P54132). Put plainly: qHTS Validation Assay for Inhibitors of Bloom's syndrome helicase (BLM) (AID 2364). The method, boiled down:
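Forked 20-bp duplex substrate (200 nM, TAMRA/BHQ-2) plus 2 mM ATP added after 15 min compound preincubation with 50 nM enzyme, pH 8.0, poly(dI-dC) 2.5 ug/ml. Strand separation followed by fluorescence (525/598 nm) over 2 h, normalized to enzyme-free and DMSO controls.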

Assay [3] can be described thus: Cytometric Cell-Based qHTS for Inhibitors of the mTORC1 Signaling Pathway in MEF (Tsc2-/-, p53-/-) Cells (AID 2660).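 Also: Tsc2 and p53 null MEFs carrying empty vector with compound for 24 h; percent of cells above a phospho-rpS6 to PI ratio cutoff in each well.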 The method in brief: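 Cells are plated, treated with compound for 24 hrs at 37 degree Celsius, then fixed, blocked and immunostained for phospho-rpS6 Ser235/236. Propidium iodide counterstain follows. Per-well % positive cells is derived from the PI-normalized phospho-S6 signal.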

Assay [4] in a line: High Content Imaging Cell-Based qHTS for Inhibitors of the mTORC1 Signaling Pathway in MEF (Tsc2-/-, p53-/-) Cells (AID 2666).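 Also: percent of cells scored positive for phospho-rpS6 Ser235/236 immunostaining by imaging.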 As to conditions: at 38.3 µM (top of the series). The method in brief:
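Tsc2-/-, p53-/- MEFs (empty-vector stable) grown in DMEM + 10% FBS were exposed to compounds for 24 hrs at 37 degree Celsius, fixed, and stained with Alexa-488 anti-phospho-rpS6 Ser235/236 plus Hoechst. Imaging gave the percentage of positive cells per well.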

Assay [5] is described as follows: Cytometry Cell-Based qHTS for Inhibitors of the mTORC1 Signaling Pathway in MEF cells (AID 2668).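 Also: Tsc2-/- p53-/- mouse embryonic fibroblasts stably re-expressing wild-type Tsc2; percent cells positive for phospho-rpS6 Ser235/236 relative to propidium iodide stain.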 The method, boiled down: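 Phospho-rpS6 (Ser235/236) immunofluorescence over PI signal, scored as % positive cells using thresholds from 7.5 nM rapamycin and DMSO wells, after 24 h compound exposure of WT-Tsc2-rescued Tsc2-/-, p53-/- MEFs. PI cell count recorded for viability.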

The nature of assay [6]: Validation screen for inhibitors of Lassa infection (AID 463096; calls by dose curve).
A short description of assay [7]: Validation screen for small molecules that induce DNA re-replication in MCF 10A normal breast cells (AID 463097). Also: nearly all actives have a fitted effect of over 60% in size. The method, boiled down:
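Read-out is Hoechst total nuclear intensity by fluorescence scanning imager, flagging increased high-DNA-content nuclei. Compounds were incubated with MCF 10A cells for 48 hr (37 C, 5% CO2) before 40 min staining.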

In assay [8] the target is DNA polymerase III PolC-type (Bacillus subtilis (strain 168)) (UniProt P13267). Put plainly: qHTS Validation Assay for the Inhibitors of DNA Replication in Gram-Positive Bacteria (AID 485295).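 Also: reconstituted holoenzyme with PolC plus beta clamp SSB and primase; PicoGreen fluorescence of double-stranded DNA made on primed circular M13 template.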 The method in brief:
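Double-stranded DNA product detected by PicoGreen fluorescence after EDTA quench. Compound incubated with B. subtilis holoenzyme (PolC, beta subunit, SSB, primase) before substrate addition; primed replication of M13Gori with dNTPs and NTPs at room temperature; DMSO defines 0% inhibition.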

Assay [9] has as its target Tumor susceptibility gene 101 protein (Homo sapiens) (UniProt Q99816). Put plainly: qHTS Validation Assay for Iinhibitors of HIV-1 Budding by Blocking the Interaction of PTAP/TSG101 (AID 485342; calls by dose curve). The method in brief:
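Fluorescence polarization of 50 nM FITC-PTAP peptide bound to 10 uM Tsg101 binding domain was read after 20 min room-temperature incubation with compounds, in 10 mM HEPES pH 7.5, 0.15 M NaCl, 0.01% Tween 20.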

Assay [10] in a line: qHTS Validation Assay to Find Inhibitors of Chronic Active B-Cell Receptor Signaling (AID 485345; active = well fitted curve in the direction sought with a large enough effect in the main read-out, with a control signal flat, not every such curve was filed as active). The method, boiled down:
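Read-out: ratio of filter-corrected green (IkappaBalpha fusion) to red (native) luciferase signal in doxycycline-induced TMD8 cells after 4 h at 37C. Titration spanned 46 uM–3 nM; Data were normalised to basal cells and 10 uM MG-132 wells.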

Assay [11] can be described thus: Quantitative high throughput screen for delayed death inhibitors of the malarial parasite plastid, 96 hour incubation (AID 488745). Also: nearly all actives have a fitted effect of over 70% in size. Also: potency is read from the fitted curve at half-maximal effect. The method, boiled down:
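Readout is firefly luciferase luminescence from an integrated reporter in P. falciparum; lower signal marks inhibited growth. Cultures at 2% hematocrit and 0.1% parasitemia were treated with compound across two generations (96 h, 37 C, 5% CO2).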

A short description of assay [12]: Quantitative high throughput screen for delayed death inhibitors of the malarial parasite plastid, 48 hour incubation (AID 488752). Also: nearly all actives have a fitted effect of over 65% in size. Also: potency is read from the fitted curve at half-maximal effect. The method in brief: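 First, compound was pinned into RPMI 1640 medium containing 0.5% Albumax. Next, reporter-parasite-infected erythrocytes were added to 2% hematocrit and 0.1% parasitemia. After 48 h at 37 C under 5% CO2, luciferase detection reagent was added and luminescence read.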

The target of assay [13] is Thioredoxin reductase 1, cytoplasmic (Rattus norvegicus) (UniProt O89049). Put plainly: qHTS Assay for Substrates of Mammalian Selenoprotein Thioredoxin Reductase 1 (TrxR1) (AID 488772).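 Also: a drop in NADPH fluorescence below the no-compound background marks a TrxR1 substrate.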 The method, boiled down: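 In this dual-purpose format, potential substrates are identified from the first fluorescence read after selenite addition, not from the 8-minute delta. Rat enzyme is preincubated with NADPH and then with compound at ~22 deg C.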
Sequence of Thioredoxin reductase 1, cytoplasmic (Rattus norvegicus) (O89049 whole entry, looked up): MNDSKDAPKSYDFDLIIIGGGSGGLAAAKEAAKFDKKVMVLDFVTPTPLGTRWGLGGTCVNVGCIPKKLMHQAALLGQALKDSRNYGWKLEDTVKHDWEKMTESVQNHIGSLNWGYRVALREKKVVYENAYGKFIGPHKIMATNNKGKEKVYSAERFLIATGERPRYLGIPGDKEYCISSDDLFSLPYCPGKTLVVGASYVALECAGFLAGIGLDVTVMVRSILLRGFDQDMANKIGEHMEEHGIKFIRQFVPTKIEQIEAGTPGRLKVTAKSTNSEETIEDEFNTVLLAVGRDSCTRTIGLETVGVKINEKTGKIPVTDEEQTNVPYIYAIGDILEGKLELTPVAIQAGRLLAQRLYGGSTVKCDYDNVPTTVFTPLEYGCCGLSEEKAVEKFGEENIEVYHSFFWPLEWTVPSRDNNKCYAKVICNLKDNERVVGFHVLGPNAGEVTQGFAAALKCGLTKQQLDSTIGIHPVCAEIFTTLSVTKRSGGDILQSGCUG

Assay [14] deals with Flap endonuclease 1 (Homo sapiens) (UniProt P39748). The assay is described as follows: qHTS Validation Assay for the Inhibitors of Human Flap endonuclease 1 (FEN1) (AID 488816). The method in brief:
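qHTS format: compounds and 10 nM FEN1 incubated 15 min at room temperature before adding 50 nM substrate. Cleavage followed by reads at 0 and 15 min; normalized data fitted to a four-parameter Hill curve.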

The target of assay [15] is M-phase phosphoprotein 8 (Homo sapiens) (UniProt Q99549). Put plainly: qHTS Validation Assay for Inhibitors for MPP8 Chromodomain Interactions with Methylated Histone Tails (AID 488949).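 Also: AlphaScreen signal from MPP8 chromodomain bound to biotinylated H3K9me3 peptide; top concentration of the series differs between compounds; nearly all actives have a fitted effect of over 55% in size.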 The method, boiled down: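 AlphaScreen proximity signal from streptavidin donor and Ni-chelate acceptor beads (10 ug/mL each) reported binding of MPP8 to trimethyl-K9 H3(1-18) peptide, both at 50 nM. The complex formed 30 min before a 30 min compound exposure at room temperature, in PBS pH 7.4.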
Sequence of M-phase phosphoprotein 8 (Homo sapiens) (Q99549 whole entry, looked up): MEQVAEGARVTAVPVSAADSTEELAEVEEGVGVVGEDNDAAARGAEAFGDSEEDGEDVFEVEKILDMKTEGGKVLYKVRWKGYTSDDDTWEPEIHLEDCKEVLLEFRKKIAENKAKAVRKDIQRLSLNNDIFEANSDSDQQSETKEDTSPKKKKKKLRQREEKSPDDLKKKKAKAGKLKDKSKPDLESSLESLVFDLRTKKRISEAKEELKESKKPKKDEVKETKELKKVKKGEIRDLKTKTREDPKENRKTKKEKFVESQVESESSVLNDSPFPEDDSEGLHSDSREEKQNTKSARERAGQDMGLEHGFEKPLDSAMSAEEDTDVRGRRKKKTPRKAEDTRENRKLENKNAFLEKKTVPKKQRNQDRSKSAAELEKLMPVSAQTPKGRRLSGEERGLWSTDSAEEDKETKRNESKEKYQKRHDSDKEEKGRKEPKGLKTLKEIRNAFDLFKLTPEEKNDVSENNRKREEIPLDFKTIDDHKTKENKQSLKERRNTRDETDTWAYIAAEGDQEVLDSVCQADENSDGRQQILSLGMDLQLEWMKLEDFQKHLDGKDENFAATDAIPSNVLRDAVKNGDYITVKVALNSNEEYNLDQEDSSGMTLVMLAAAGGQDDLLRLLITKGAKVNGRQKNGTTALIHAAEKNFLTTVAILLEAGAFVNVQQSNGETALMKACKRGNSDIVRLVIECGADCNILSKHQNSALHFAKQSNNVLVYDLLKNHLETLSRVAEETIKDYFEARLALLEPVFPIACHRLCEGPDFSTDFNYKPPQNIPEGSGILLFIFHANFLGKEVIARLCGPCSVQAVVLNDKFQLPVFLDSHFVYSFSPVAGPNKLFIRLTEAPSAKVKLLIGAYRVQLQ

Assay [16] concerns the target Chromobox protein homolog 1 (Homo sapiens) (UniProt P83916). The assay is described as follows: qHTS Validation Assay for Inhibitors of HP1-beta Chromodomain Interactions with Methylated Histone Tails (AID 488953). Also: nearly all actives have a fitted effect of over 50% in size. Also: potency is read from the fitted curve at half-maximal effect. The method, boiled down: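 Disruption of preformed HP1-beta:H3K9me3 peptide complexes (both 50 nM, PBS pH 7.4 with 0.01% Tween-20) is measured by AlphaScreen after 30 min compound exposure at room temperature, using streptavidin donor and nickel chelate acceptor beads at 10 ug/mL final.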

In assay [17] the target is Methanococcus maripaludis chaperonin (MmCpn) (UniProt Q6LX38). Put plainly: High-Throughput Screening for Modulators of Cytosolic Chaperonin Activity: MmCpn Primary Screen (AID 488978).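 Also: 50 nM MmCpn enzyme hydrolysing 30 µM ATP at 37 °C.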 The method in brief: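 ATPase activity of 50 nM MmCpn was assayed with 30 uM ATP, 10 minutes at 37C, after a 5 min compound preincubation at room temperature. ADP production was read as HTRF emission at 590 and 665 nm.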

Assay [18] addresses Ubiquitin carboxyl-terminal hydrolase 2 (Homo sapiens) (UniProt O75604). Put plainly: qHTS Validation Assay for Inhibitors of Ubiquitin-specific Protease USP2a Using CHOP2 as the Reporter (AID 463106). The method, boiled down: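 Readout was coupled fluorescence (Ex 485/Em 531 nm), read 60 min after adding 25 nM final Ub-CHOP2 and 25 nM reporter substrate. Beforehand, 10 nM final USP2 core had 30 min at RT with compound in pH 8.0 buffer. Curves were fitted after normalization to NEM and flagged for artifacts using time-zero reads.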

Assay [19] has as its target Thioredoxin reductase 1, cytoplasmic (Rattus norvegicus) (UniProt O89049). The assay is described as follows: qHTS Assay for Inhibitors of Mammalian Selenoprotein Thioredoxin Reductase 1 (TrxR1) (AID 488773).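 Also: drop in NADPH fluorescence over an 8 min run after selenite addition; nearly all actives have a fitted effect of over 40% in size.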 The method, boiled down: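 Inhibition is scored from the loss of NADPH fluorescence between first and last reads of an 8-min kinetic run. Selenite (400 uM) was the substrate, added after 15 min compound preincubation at room temperature.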

Assay [20] has as its target ATP-dependent 6-phosphofructokinase (Trypanosoma brucei brucei) (UniProt O15648). Put plainly: qHTS Validation Assay to Find Inhibitors of T. brucei phosphofructokinase (AID 485368). As to conditions: outcome: dose series up to 57.5 µM. The method in brief:
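qHTS format, up to 57 uM. PFK 1.25 nM; F6P 0.5 mM; ATP 0.1 mM; 5 mM MgCl2, 0.01% Tween20, 0.1% BSA; 0.1 M TEA pH 8.0; 45 min RT; ADP-Glo readout; no-enzyme control = full inhibition.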

Sequence of ATP-dependent DNA helicase Q1 (Homo sapiens) (P46063 whole entry, looked up): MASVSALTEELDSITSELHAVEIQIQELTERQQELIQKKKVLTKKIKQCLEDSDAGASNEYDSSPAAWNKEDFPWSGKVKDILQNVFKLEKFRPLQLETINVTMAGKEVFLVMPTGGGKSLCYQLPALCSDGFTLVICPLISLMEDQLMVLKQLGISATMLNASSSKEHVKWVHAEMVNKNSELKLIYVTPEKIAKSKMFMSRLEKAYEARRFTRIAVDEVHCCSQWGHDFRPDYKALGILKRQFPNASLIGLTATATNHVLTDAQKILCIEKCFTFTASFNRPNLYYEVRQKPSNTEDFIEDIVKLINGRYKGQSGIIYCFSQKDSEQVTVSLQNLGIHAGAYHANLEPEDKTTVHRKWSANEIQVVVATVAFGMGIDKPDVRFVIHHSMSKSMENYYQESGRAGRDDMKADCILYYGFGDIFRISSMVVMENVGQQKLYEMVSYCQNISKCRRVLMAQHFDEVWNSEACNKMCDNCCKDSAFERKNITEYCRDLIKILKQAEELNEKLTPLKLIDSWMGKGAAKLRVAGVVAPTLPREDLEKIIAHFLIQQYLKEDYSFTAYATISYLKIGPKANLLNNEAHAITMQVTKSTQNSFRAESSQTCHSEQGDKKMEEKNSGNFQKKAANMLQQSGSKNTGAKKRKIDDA
Sequence of Tumor susceptibility gene 101 protein (Homo sapiens) (Q99816 whole entry, looked up, the tested form may be a part): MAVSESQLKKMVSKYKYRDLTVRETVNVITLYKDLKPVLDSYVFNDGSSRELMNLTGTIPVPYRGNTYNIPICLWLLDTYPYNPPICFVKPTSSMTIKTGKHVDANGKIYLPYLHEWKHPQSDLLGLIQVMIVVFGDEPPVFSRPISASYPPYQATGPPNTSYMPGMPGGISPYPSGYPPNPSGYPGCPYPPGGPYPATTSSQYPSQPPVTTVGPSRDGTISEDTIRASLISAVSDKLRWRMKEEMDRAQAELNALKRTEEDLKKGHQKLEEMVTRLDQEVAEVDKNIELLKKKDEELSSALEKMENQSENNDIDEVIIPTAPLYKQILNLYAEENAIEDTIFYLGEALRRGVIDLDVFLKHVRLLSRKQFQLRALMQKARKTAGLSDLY
Sequence of Chromobox protein homolog 1 (Homo sapiens) (P83916 whole entry, looked up): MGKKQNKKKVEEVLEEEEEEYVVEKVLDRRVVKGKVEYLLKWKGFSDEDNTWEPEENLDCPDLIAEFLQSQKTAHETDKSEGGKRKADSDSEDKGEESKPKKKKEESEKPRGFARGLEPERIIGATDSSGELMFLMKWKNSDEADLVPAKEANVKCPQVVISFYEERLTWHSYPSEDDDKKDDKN
Sequence of ATP-dependent 6-phosphofructokinase (Trypanosoma brucei brucei) (O15648 whole entry, looked up): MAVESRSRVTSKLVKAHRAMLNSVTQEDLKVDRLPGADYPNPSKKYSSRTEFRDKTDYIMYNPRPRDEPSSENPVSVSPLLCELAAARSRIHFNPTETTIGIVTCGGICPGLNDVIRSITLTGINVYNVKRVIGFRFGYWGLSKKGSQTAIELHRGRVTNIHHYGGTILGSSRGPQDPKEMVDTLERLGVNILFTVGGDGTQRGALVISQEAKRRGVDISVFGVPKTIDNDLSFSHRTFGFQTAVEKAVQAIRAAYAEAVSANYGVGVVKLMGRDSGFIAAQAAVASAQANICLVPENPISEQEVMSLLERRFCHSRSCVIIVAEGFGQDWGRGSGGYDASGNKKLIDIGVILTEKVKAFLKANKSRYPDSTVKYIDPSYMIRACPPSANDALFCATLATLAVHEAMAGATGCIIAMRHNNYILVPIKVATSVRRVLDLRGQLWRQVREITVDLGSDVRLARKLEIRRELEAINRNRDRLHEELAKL
Sequence of DNA polymerase III PolC-type (Bacillus subtilis (strain 168)) (P13267 whole entry, looked up): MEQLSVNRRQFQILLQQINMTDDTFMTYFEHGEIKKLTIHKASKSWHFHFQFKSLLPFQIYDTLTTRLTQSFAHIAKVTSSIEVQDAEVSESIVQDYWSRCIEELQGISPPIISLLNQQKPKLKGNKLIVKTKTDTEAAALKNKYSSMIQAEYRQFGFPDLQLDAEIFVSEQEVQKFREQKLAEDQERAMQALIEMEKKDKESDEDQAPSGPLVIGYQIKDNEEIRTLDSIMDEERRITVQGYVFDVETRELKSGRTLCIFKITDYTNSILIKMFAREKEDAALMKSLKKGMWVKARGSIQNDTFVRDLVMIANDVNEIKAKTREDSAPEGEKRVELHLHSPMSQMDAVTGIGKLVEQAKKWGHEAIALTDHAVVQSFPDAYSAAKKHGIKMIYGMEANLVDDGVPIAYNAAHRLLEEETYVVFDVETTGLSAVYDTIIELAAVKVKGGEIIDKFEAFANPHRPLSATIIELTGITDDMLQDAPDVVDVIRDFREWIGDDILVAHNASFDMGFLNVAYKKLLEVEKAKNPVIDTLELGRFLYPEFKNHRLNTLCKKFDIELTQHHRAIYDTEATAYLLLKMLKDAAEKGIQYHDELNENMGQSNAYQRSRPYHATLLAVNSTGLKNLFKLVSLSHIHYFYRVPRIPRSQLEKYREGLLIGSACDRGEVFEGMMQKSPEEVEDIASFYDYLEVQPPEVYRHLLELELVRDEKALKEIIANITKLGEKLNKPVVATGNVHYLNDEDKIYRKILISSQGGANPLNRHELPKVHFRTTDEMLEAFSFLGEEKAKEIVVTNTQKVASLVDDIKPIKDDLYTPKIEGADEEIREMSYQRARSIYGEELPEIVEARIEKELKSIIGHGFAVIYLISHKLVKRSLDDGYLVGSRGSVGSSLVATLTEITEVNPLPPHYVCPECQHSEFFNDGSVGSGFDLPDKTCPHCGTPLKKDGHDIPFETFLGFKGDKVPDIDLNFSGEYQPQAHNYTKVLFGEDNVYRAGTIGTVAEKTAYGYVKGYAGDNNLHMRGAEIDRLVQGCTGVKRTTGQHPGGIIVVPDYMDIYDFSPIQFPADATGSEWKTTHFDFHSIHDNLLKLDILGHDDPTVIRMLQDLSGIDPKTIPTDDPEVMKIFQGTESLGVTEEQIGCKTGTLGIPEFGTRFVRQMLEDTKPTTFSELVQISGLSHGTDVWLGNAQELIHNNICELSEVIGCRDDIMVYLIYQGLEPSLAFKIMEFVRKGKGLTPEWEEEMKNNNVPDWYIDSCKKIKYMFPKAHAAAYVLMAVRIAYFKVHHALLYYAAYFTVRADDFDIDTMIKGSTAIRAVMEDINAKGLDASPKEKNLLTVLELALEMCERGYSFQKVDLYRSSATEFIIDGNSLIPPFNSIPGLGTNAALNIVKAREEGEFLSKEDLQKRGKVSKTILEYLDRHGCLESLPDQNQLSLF
Sequence of Flap endonuclease 1 (Homo sapiens) (P39748 whole entry, looked up): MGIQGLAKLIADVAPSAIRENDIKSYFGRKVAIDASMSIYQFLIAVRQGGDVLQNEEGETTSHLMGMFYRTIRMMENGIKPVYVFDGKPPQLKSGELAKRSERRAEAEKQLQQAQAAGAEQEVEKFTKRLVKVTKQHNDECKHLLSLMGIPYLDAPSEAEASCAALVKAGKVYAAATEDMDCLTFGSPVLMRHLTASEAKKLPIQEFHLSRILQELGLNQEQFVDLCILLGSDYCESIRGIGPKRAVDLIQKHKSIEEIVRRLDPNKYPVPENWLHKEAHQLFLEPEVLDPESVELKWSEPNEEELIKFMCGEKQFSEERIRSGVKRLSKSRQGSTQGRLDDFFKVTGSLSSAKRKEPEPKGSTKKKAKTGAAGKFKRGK

On to `CCCCC/C=C\C/C=C\C/C=C\C/C=C\CCCC(=O)NCC(=O)O`, for which the Potency in [1] was 3.98 µM (active); in assay [16], 44.7 µM (active). The compound was called inactive in [2], in [3], in assay [4], in assay [5], in [6] and in assay [7]. The outcome in assay [8], in [9], in assay [10], in [13], in assay [14] and in [17] was inactive. Also, the Potency entry in [11], in assay [12] and in [15] was “inactive” in each case.

As to `Nc1cc(=O)[nH]c(N)n1`, in assay [6], the call was inactive.

Turning to `CNC[C@H](O)c1cccc(O)c1`, in assay [6], the outcome was inactive.

Regarding `CC(C)(C)NCC(O)c1ccccc1Cl` (configuration not stated), the Potency entry in assay [1], in assay [11], in assay [12], in assay [15] and in assay [16] was “inactive” in each case. In addition, the compound was called inactive in assay [3], in assay [4], in [5], in assay [6], in assay [7] and in assay [18]. Moreover, the call in assay [8], in assay [9], in assay [10], in [13], in assay [19] and in assay [14] was inactive. Also, the compound was classed as inactive in [17].

For `Cc1ncsc1CCCl`, the result in assay [3], in assay [4], in assay [5], in assay [18], in assay [8] and in [9] was inactive. Also, the compound was called inactive in assay [10], in assay [20], in [13], in assay [19], in assay [14] and in assay [17]. In addition, the Potency entry in assay [15] and in assay [16] was “inactive” each time.

For the compound `NCCCNCCSP(=O)(O)O`, the call in assay [6] was inactive.

On to `Clc1cccc(Cl)c1NC1=NCCN1`, for which the compound was called inactive in assay [6].

In the case of `N[C@@H](COP(=O)(O)O)C(=O)O`, in [6], the result was inactive.

In the case of `COc1ccc2[nH]cc(CCNC(C)=O)c2c1`, in assay [6], the compound was classed as inactive.

Consider `CN=C(NC#N)Nc1ccc(C2=NNC(=O)CC2C)cc1` (configuration not stated), for which, in assay [6], the compound was classed as inactive.

For the compound `CC(C)NNC(=O)c1ccncc1`, in [6], the call was inactive.

Regarding `O=P1(N(CCCl)CCCl)NCCCO1` (configuration not stated), the Potency result in [1], in assay [11], in assay [12] and in assay [15] was “inactive” in each case. Moreover, the result in assay [2], in [3], in [4], in [5], in assay [6] and in [7] was inactive. Besides, the compound was classed as inactive in [18], in [8], in assay [9], in [10], in [20] and in assay [13]. For the same compound, the compound was called inactive in assay [19], in [14] and in [17]. Besides, the Potency in [16] was 0.006 µM (active).

With `CC(NC(C)(C)C)C(=O)c1cccc(Cl)c1` (configuration not stated), the Potency entry in assay [1], in assay [11], in assay [12], in assay [15] and in assay [16] was “inactive” each time. Moreover, the compound was called inactive in [3], in [4], in assay [5], in assay [6], in [7] and in [18]. The compound was called inactive in assay [8], in assay [9], in [10], in assay [13], in assay [19] and in [14]. In addition, in [17], the outcome was inactive.

On to `CC(C)c1cccc(C(C)C)c1O`, for which the Potency entry in assay [1], in assay [11], in [12], in assay [15] and in assay [16] was “inactive” throughout. Also, the outcome in [3], in [4], in assay [5], in assay [6], in assay [7] and in assay [18] was inactive. Moreover, the call in assay [8], in assay [9], in assay [10], in assay [20], in [13] and in [19] was inactive. For the same compound, the call in assay [14] and in assay [17] was inactive.

`CCN(CC)CCNC(=O)c1ccc(N)cc1`: in assay [6], the result was inactive.

Take `CC(C)NCC(O)c1ccc(NS(C)(=O)=O)cc1` (configuration not stated): in assay [6], the call was inactive.

As for `NC(=O)c1ncn([C@@H]2O[C@H](CO)[C@@H](O)[C@H]2O)c1O`, the call in [6] was inactive.

With `O=C(O)CCCc1ccc(N(CCCl)CCCl)cc1`, the Potency entry in assay [1], in assay [11], in assay [12], in assay [15] and in assay [16] was “inactive” in each case. Also, the call in assay [3], in assay [4], in assay [5], in [6], in assay [18] and in assay [8] was inactive. Also, the call in assay [9], in assay [13], in [14] and in assay [17] was inactive.

As to `CC(=O)N1CCN(c2ccc(OC[C@H]3CO[C@](Cn4ccnc4)(c4ccc(Cl)cc4Cl)O3)cc2)CC1`, the Potency in [11] is 11.7 µM (active); in assay [12], 8.28 µM (active); in [16], 39.8 µM (active). For the same compound, the compound was called inactive in [14].

Regarding `CN(C)C(=O)Oc1ccc[n+](C)c1`, the Potency in assay [16] is 0.0067 µM (active).
